# Screening data (PubChem)
# HepG2 tox – counter-screen for TGF-b inhibitors: cytotoxicity in HepG2 cells. HepG2 CAGA-GFP viability, ATP luminescence, 18 h. Potency, µM (highest dose often 46.1 µM), without a hit: at the highest dose activity change, negative = cytotoxicity, usual class: cytotoxic. actives 0.76% (n = 410,000). AID 588856
#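 HepG2 CAGA-GFP cells (1000/well, DMEM with 1% FBS) received compound, then TGF-beta at 500 pg/mL final, and were incubated 18 hours at 37 degrees C. Viability was read by CellTiter-Glo luminescence. Media-only wells were set as complete cell-killing and DMSO as no toxicity.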
# DT40 TDP1 CPT – growth inhibition of DT40 Tdp1-/-;hTDP1 cells with camptothecin (screen for TDP1 inhibitors); AID 686979; actives 12% (n = 420,000); Potency, µM (top dose mostly 46.2 µM), without a hit: at the highest dose activity change, negative = growth inhibition, hits mostly inhibitors; chicken DT40 Tdp1-/-;hTDP1 cells + 20 nM CPT, ATP luminescence, 48 h; also: % is scaled to controls: 0 for no effect and ±100 for the full control effect; nearly all actives have a fitted effect of over 55% in size
#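 Chicken DT40 Tdp1-/- cells stably complemented with human TDP1 were seeded at 400 cells/well in medium containing 20 nM camptothecin, exposed to pin-transferred compounds, and grown at 37 °C for at least 48 hr. Viability was read as ATP luminescence.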
# TGFb inhibitor – TGF-b pathway inhibition | actives 1.2% (n = 410,000) | Potency, µM (doses to about 46.1 µM), without a hit: at the highest dose activity, negative = inhibition, usual class: inhibitors | HepG2 CAGA-GFP TGF-b/SMAD3 reporter, GFP fluorescence, 18 h; TGF-beta stimulated, 500 pg/mL final; also: % is scaled to controls: 0 for no effect and ±100 for the full control effect; nearly all actives have a fitted effect of over 65% in size
#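 HEPG2 CAGA-GFP reporter cells (1000/well, DMEM with 1% FBS) received compounds, then recombinant TGF-beta at 500 pg/mL final for 18 hours at 37 degrees C. Per-cell GFP summed per well was normalised to unstimulated and stimulated DMSO controls before curve fitting.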
# HT1080-NT tox – kills 2HG-producing HT-1080-NT fibrosarcoma cells; Potency, µM (series often up to 46.1 µM), for the others: top-dose activity, negative = less viability, actives largely listed as cytotoxic; HT-1080-NT fibrosarcoma viability, CellTiter-Glo ATP luminescence, 48 h; actives 1.6% (n = 360,000); AID 686970;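 also: NT is the 2HG producing partner of a matched IDH1 knockdown line; 0% = DMSO-treated cells and -100% = media-only wells without cells; nearly all actives have a fitted effect of over 55% in size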
#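 Viability by CellTiter-Glo luminescence after 48 h compound exposure at 37C of HT-1080-NT cells (750/well, RPMI, 5% FBS). % activity scaled between DMSO wells and medium-only wells, then curve-fitted and categorized by curve class.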
# DT40 TDP1 no CPT – qHTS for Inhibitors of human tyrosyl-DNA phosphodiesterase 1 (TDP1): qHTS in cells in absence of CPT | Potency, µM (titrated, usually from 46.2 µM), for inactives: top-dose activity change, negative = growth inhibition, actives largely listed as inhibitors | actives 15% (n = 420,000) | AID 686978, 2013 | DT40 Tdp1-/- hTDP1 cells, no CPT, ATP luminescence, 48 h; also: % is scaled to controls: 0 for no effect and ±100 for the full control effect; nearly all actives have a fitted effect of over 55% in size
#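 Growth of hTDP1-complemented DT40 Tdp1-knockout cells is measured by ATP luminescence after at least 48 hr compound exposure at 37 °C, with DMSO substituting for the 20 nM CPT used in the parallel screen.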
# HT1080 IDH1KD tx – HT-1080 IDH1 knockdown cell toxicity (counter line) | HT-1080 IDH1 knockdown viability, ATP luminescence, 48 h | AID 686971 | Potency, µM (doses to about 46.1 µM), inactives show at the highest dose activity, negative = toxicity, most hits filed as cytotoxic | actives 2% (n = 360,000);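 also: 0% = DMSO wells and -100% = cell-free medium wells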
#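 CellTiter-Glo luminescence after 48 h compound exposure at 37 degrees C of IDH1-knockdown HT-1080 cells in 5% FBS RPMI. %Activity scaled between DMSO wells and cell-free media wells, with curves fitted and assigned curve classes.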
# * marks the source's active call; other numbers are inactive results; ? = inconclusive; nt = no result given; [ ] = dose if it differs, or a comment. In the library only some 17% were active in any assay of this set; here they are far more common. Calls follow the shape of the dose curve; as a rule, active = well fitted curve in the direction sought with a large enough effect; inconclusive = small, poorly fitted or top-dose-only effect, or another doubt; inactive = no such curve, though single readings can be large; an effect the other way counts as inactive or inconclusive. Potency is read from the fitted curve at half-maximal effect.
SMILES,HepG2 tox,DT40 TDP1 CPT,TGFb inhibitor,HT1080-NT tox,DT40 TDP1 no CPT,HT1080 IDH1KD tx
CC(C)(C)c1csc(NC(=O)CCS(=O)(=O)c2ccc(F)cc2)n1,13%,8.2µM*,-25%,-13%,8.2µM*,?
Cc1ccc(NC(=S)NNc2ncc(C(F)(F)F)cc2Cl)c(C)c1,-32%,?,?,?,?,?
O=C(COC(=O)c1ccc(O)cc1)Nc1cc(C(F)(F)F)ccc1N1CCOCC1,-3%,0%,-20%,6%,-1%,8%
COc1ccc(N=Cc2nc(-c3ccco3)oc2O)cc1,-27%,?,2%,-4%,29µM*,?
CSCCC(NC(=O)COc1ccccc1)C(=O)N1CCN(c2ccccc2F)CC1 (centres undefined),-5%,15µM*,2%,9%,23µM*,-1%
CCn1cc2nc(SCc3ccccc3Cl)n(Cc3ccc(OC)cc3)c(=O)c2n1,0%,26µM*,-12%,nt,15µM*,nt
CC(=O)n1cc([C@H]2C=C(C(N)=O)O[C@@H](OCc3ccc(CO)cc3)C2)c2ccccc21,2%,?,9%,-22%,?,-1%
Cc1cccc(OCC(=O)Nc2c(C(=O)N3CCN(c4ccccc4F)CC3)oc3ccccc23)c1,-2%,?,?,nt,18µM*,nt
CN(Cc1ccco1)C(=O)c1ccc2c(c1)N(Cc1ccccc1F)C(=O)c1ccccc1S2,-14%,21µM*,-26%,nt,?,nt
CC(/C=N/n1c(-c2ccco2)n[nH]c1=S)=C\c1ccco1,7%,-14%,0%,8%,4%,13%
COc1ccc(-c2cc(C(F)F)n3ncc(C(=O)N4CCc5ccccc54)c3n2)cc1,5%,3.7µM*,9%,3.3µM*,2.1µM*,2.9µM*
O=c1[nH]c(COc2ccccc2)nc2ccccc12,-6%,21µM*,-5%,-10%,?,-25%
FC(F)Sc1ccc(NC(=S)NC(c2ccccc2)c2ccccc2)cc1,11µM*,4.6µM*,5.6µM*,?,10µM*,?
CNC[C@H]1OCCCC[C@H](C)Oc2ccc(NC(=O)CCCN(C)C)cc2C(=O)N([C@H](C)CO)C[C@@H]1C,1%,-22%,-2%,-4%,-30%,-6%
CS(=O)(=O)c1ncc(Cl)c(C(=O)Nc2ccc(N3CCOCC3)cc2)n1,-101%,1.2µM*,?,3.5µM*,1.1µM*,1.6µM*
O=S(=O)(N/N=C\c1ccc(-c2ccccc2Cl)o1)c1ccccc1,-39%,11µM*,-1%,14%,11µM*,?
O=C(COC(=O)c1ccc(O)cc1O)NC1CC1,4%,-3%,0%,10%,10%,1%
Cc1ccccc1NC(=O)C1CCN(S(=O)(=O)c2c(C)noc2/C=C/c2ccco2)CC1,-26%,-5%,-9%,nt,-13%,nt
O=C(NN=C1CCCC1)c1ccccc1OCc1ccc(Cl)cc1,-7%,28%,7%,22%,?,0%
Cc1ccn2c(Nc3ccccc3C)c(-c3ccc(N4CCOCC4)cc3)nc2c1,-18%,18µM*,?,nt,?,nt
CCCC(=O)OCc1cnc(C)c2oc(=O)c(C(=O)Nc3ccc(F)cc3C)cc12,-1%,?,-11%,nt,-36%,nt
Cc1ccc([N+](=O)[O-])cc1NC(=O)C[n+]1ccccc1,0%,3%,-3%,6%,7%,-1%
CC(=O)N1CCN(C(=O)COC(=O)CNC(=O)c2ccc(C)cc2)CC1,3%,-13%,1%,1%,8%,-4%
O=C(NCC1CCOCC1)C1Cc2c(-c3ccccc3Oc3ccccc3)ccnc2O1 (centres undefined),3%,?,-14%,?,?,-9%
Cc1ccc(CSc2ncc(Cl)c(C(=O)NCc3ccccc3)n2)cc1,-1%,-28%,1%,nt,?,nt
SMILES,HepG2 tox,DT40 TDP1 CPT,TGFb inhibitor,HT1080-NT tox,DT40 TDP1 no CPT,HT1080 IDH1KD tx
Cc1ccc(C)c(NC(=O)CN2C(=O)C3CC=CCC3C2=O)c1 (centres undefined),0%,0%,1%,0%,-13%,-5%
COc1cc(-c2noc(-c3ccc(NCC4CCCO4)c([N+](=O)[O-])c3)n2)cc(OC)c1OC (centres undefined),-18%,7.3µM*,-1%,nt,3.7µM*,nt
COc1ccc(Nc2ncccc2C(=O)NCc2ccccc2)cc1,-14%,-1%,15%,-1%,-29%,5%
Cc1nc2ccccc2c(=O)n1-c1ccc(NC(=O)c2ccccc2[N+](=O)[O-])cc1,-14%,?,-11%,nt,23µM*,nt
CCC1([N+](=O)[O-])COC(C=Cc2ccccc2)OC1 (centres undefined),-4%,?,-1%,-1%,-22%,0%
CC(O)[C@H]1CN=C(N)N1CCc1cc(C(F)(F)F)cc(C(F)(F)F)c1 (some centres undefined),-8%,-5%,3%,-3%,-16%,2%
OC1(c2cccnc2)CCN(Cc2ccc3c(c2)CN(Cc2cccc4nccnc24)CCO3)CC1,nt,-3%[9.04 µM],nt,nt,-29%,nt
C=CCn1c(SCC(=O)NCC2CCCO2)nc2sc(CC)cc2c1=O (centres undefined),-11%,?,6%,4%,?,1%
CC(=O)c1sc(N/N=C2\CC3CCC2(C)C3(C)C)nc1C (centres undefined),-23%,-29%,6%,23µM*,?,?
N#Cc1ccccc1Cn1c(=O)n(Cc2ccc(C(=O)NCc3ccco3)cc2)c(=O)c2sccc21,11%,12%,3%,-9%,-8%,-19%
COc1ccc(-n2c(=O)c(-c3ccc(Cl)cc3)nc3cnc(N4CCNCC4)nc32)cc1,nt,5.2µM*,nt,nt,12µM*,nt
COC(=O)Cc1nnc(SCC(=O)Nc2ccccc2)c2ccccc12,-69%,18µM*,?,5%,23µM*,-5%
